Sampled rows, rich in hits. Any-hit rate of the full collection: about 9.8%.
HTT cytoprotect – protects HTT-Q103 PC12 cells, measured by ATP | PC12 HTT-Q103 induced, cytoprotection, ATP luminescence, 40 h | Potency, µM (series often up to 56.4 µM), most hits filed as activators | 0.14% of 230,000 active | AID 1471; active = well fitted curve in the direction sought with a large enough effect; inconclusive = small, poorly fitted or top-dose-only effect, or another doubt; inactive = no such curve, though single readings can be large; an effect the other way counts as inactive or inconclusive; note: nearly all actives have a fitted effect of over 45% in size
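Quantitative HTS on tebufenozide-induced (100 nM) PC12 cells expressing HTTQ103 exon 1–GFP; compounds tested as a concentration series; survival measured via cellular ATP.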
CBFb RUNX1 block – inhibitors of human CBF-beta and RUNX1 interaction; Q01196+Q13951; AlphaScreen CBFb-His/RUNX1-biotin binding, biochemical; Potency, µM (doses to about 59.8 µM), actives largely listed as inhibitors; 230,000 tested, under 10 active; active = well fitted curve in the direction sought with a large enough effect; inconclusive = small, poorly fitted or top-dose-only effect, or another doubt; inactive = no such curve, though single readings can be large; an effect the other way counts as inactive or inconclusive
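Interaction loss through any mechanism counts as activity. Pre-formed complex of His-CBF-beta and biotin-RUNX1 (30 nM apiece) is incubated with compound 15 min, then with 50 ng nickel and 50 ng streptavidin beads for 90 min before AlphaScreen detection.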
HTT aggregate – reduces HttQ103-GFP aggregates in PC12 cells; PC12 HttQ103-GFP aggregates, Acumen cytometry, 40 h; AID 1688; Potency, µM (series often up to 46.1 µM), most hits filed as inhibitors; 1.1% of 220,000 active; active = well fitted curve in the direction sought with a large enough effect; inconclusive = small, poorly fitted or top-dose-only effect, or another doubt; inactive = no such curve, though single readings can be large; an effect the other way counts as inactive or inconclusive; note: nearly all actives have a fitted effect of over 60% in size
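Huntingtin Q103 exon 1–GFP aggregates in induced PC12 cells (100 nM tebufenozide) were quantified by cytometry from lysates, with compounds dosed in titration.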
ALDH1A1 inh – inhibitors of human aldehyde dehydrogenase 1A1. P00352. Purified ALDH1A1, NADH fluorescence, propionaldehyde substrate. Potency, µM (top dose mostly 75.3 µM), actives largely listed as inhibitors. 7.3% of 220,000 active. AID 1030
HPGD block – HPGD (human) dehydrogenase inhibition; Potency, µM, most hits filed as inhibitors; purified HPGD, NADH fluorescence kinetic, PGE2 substrate; P15428; AID 894; 4.3% of 150,000 active
Target sequence (P15428 whole entry, looked up): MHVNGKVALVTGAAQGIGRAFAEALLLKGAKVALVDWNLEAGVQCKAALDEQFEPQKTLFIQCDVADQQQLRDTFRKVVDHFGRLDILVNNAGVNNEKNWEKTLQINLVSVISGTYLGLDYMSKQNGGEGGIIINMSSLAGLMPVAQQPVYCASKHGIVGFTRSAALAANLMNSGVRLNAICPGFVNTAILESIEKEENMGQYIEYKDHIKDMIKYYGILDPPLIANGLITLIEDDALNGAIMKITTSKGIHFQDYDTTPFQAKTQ
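NADH formation kinetics: reaction with 30 uM PGE2 and 1 mM NAD+ (final), 20 nM enzyme, Tris-HCl pH 8 with Tween 20, after 15 min compound preincubation at room temperature. Fluorescence change, last versus first of five reads.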
KDM4E inh – blocks human JMJD2E demethylase activity; B2RXH2; JMJD2E catalytic domain, FDH-coupled NADH fluorescence (FDH is formaldehyde dehydrogenase); Potency, µM (series often up to 57.1 µM), most hits filed as inhibitors; 1.6% of 230,000 active; note: nearly all actives have a fitted effect of over 50% in size
Each line names hits and unclear results; the compound was inactive in the other large screens; ! = not active in a repeat. Unless noted, calls come from the whole dose curve; as a rule, active = well fitted inhibition curve with a large enough effect (not every such curve was filed as active); inconclusive = small, poorly fitted or top-dose-only effect, or another doubt; inactive = no such curve, though single readings can be large or run the other way.

CCN1C(=O)c2cccc3c(S(=O)(=O)Nc4ccc(OC)cc4OC)ccc1c23	HTT aggregate inconclusive, ALDH1A1 inh 11µM
COCC(=O)Nc1ccc(S(=O)(=O)Nc2ccccn2)cc1	KDM4E inh inconclusive (no result: HTT cytoprotect, HPGD block)
O=C(CSc1cccc[n+]1[O-])c1cc2ccccc2o1	ALDH1A1 inh inconclusive, HPGD block 28µM, KDM4E inh 32µM
CCn1nc(C)c(CNC(=O)CC2C(=O)NCCN2CC(C)C)c1C (stereo not drawn)	ALDH1A1 inh inconclusive, KDM4E inh inconclusive (no result: HPGD block)
CCOC(=O)Cc1c[nH]c(=S)[nH]c1=O	HTT cytoprotect inconclusive (no result: ALDH1A1 inh, HPGD block)
O=C(c1ccco1)N1CCN(C2CC(=O)N(c3ccccc3)C2=O)CC1 (stereo not drawn)	ALDH1A1 inh 20µM
Cc1ccc(C(=O)CSc2ncnc3sc4c(c23)CCC(C)C4)cc1 (stereo not drawn)	none
O=C1CN(C(=O)CSc2nnc(Nc3ccccc3)s2)c2ccccc2N1	ALDH1A1 inh 28µM, HPGD block 2.2µM
NC(=S)N/N=C\c1ccc(-c2cccc(Cl)c2Cl)o1	HTT cytoprotect inconclusive, ALDH1A1 inh 32µM, HPGD block inconclusive, KDM4E inh inconclusive
C=C(C)COc1ccc(-c2[nH]ncc2-c2ccccc2OC)c(O)c1	ALDH1A1 inh 25µM
FC(F)(F)c1nc(-c2cccnc2)ncc1-c1nnnn1-c1ccccc1	HTT aggregate inconclusive
CN(Cc1ccc(-n2cccn2)cc1)C(=O)c1cnn2c1NC(c1ccco1)CC2C(F)(F)F (stereo not drawn)	HTT aggregate inconclusive, ALDH1A1 inh 7.9µM
CNC(=O)CC1C(=O)N(C)C(=S)N1NC(=O)c1ccc(Cl)cc1 (stereo not drawn)	none
CCOc1ccc2noc3c2c1C(=O)c1ccccc1-3	ALDH1A1 inh inconclusive, KDM4E inh inconclusive
CCOc1ccccc1N1C(=O)CC(Sc2n[nH]c(-c3ccccc3)n2)C1=O (stereo not drawn)	HTT cytoprotect inconclusive, ALDH1A1 inh 11µM (no result: HPGD block)
O=C(O)CCCCCCCCCCP(=O)(c1ccccc1)c1ccccc1	none (no result: ALDH1A1 inh, HPGD block)
CCC(=O)N1CCCc2cc(S(=O)(=O)N3CCN(c4ccccc4F)CC3)ccc21	HTT aggregate inconclusive, ALDH1A1 inh 14µM
CC(C)CNC(=O)c1nc(-c2ccccc2)n(-c2ccccc2)n1	ALDH1A1 inh 13µM
CC(=O)c1ccc(N2CCN(C(=O)c3cc4c(s3)CCCC4)CC2)cc1	ALDH1A1 inh 22µM, KDM4E inh inconclusive (no result: HTT cytoprotect, HPGD block)
COC(=O)C1=C(C(=O)OC)SC2(S1)C(C(=O)OC)=C(C(=O)OC)SC1=C2c2cc(C)ccc2NC1(C)C	ALDH1A1 inh 8.91µM, HPGD block 10µM
Cc1csc2nc(CNC(=O)C3CCCCC3)cn12	HPGD block 16µM
CCn1c(=O)c(-c2ccccc2)c(O)c2ccccc21	KDM4E inh inconclusive
OC1(c2ccccc2)Cc2cccc[n+]2C1c1ccccc1 (stereo not drawn)	none (no result: ALDH1A1 inh, HPGD block)
CS(=O)(=O)c1nc(-c2ccc(Br)cc2)cc(-c2ccccc2)c1C#N	ALDH1A1 inh inconclusive, KDM4E inh inconclusive
CCCCC1=CC2=C(c3ccco3)C(=O)C(C)(OC(=O)c3ccc(OC)cc3)C(=O)C2=CN1CCc1ccccn1 (stereo not drawn)	ALDH1A1 inh inconclusive, KDM4E inh 8.91µM!
Cn1cccc1C(=O)N1CCC2(CCN(Cc3nccs3)CC2)CC1	none (no result: CBFb RUNX1 block, HTT aggregate, KDM4E inh)
O=C1CCCC(O)=C1C1C2=C(CCCC2=O)Oc2ccccc21 (stereo not drawn)	none
N#CC(C#N)=C1C=C2C=C(N3CCCCC3)CCC2CC1 (stereo not drawn)	HTT aggregate 10µM (no result: HTT cytoprotect)
C=CCn1c(=S)[nH]c2nc3c(cc2c1=O)CCCC3	ALDH1A1 inh inconclusive
CC(C)Oc1cccc(C(=O)NC(=S)Nc2cccc(C(F)(F)F)c2)c1	ALDH1A1 inh 18µM
CC(C)c1nc(SCC(=O)N2CCCC2)c2ccccc2n1	HTT aggregate inconclusive, ALDH1A1 inh 3.16µM
COc1ccc(-n2c(Cn3nnc4ccccc43)nnc2SCC(=O)O)cc1	none
O=C(NCc1ccccc1F)c1cccs1	HPGD block inconclusive
CCc1nc2ccccc2c(C(=O)OCC(=O)C(C)(C)C)c1C	none (no result: HPGD block)

Bioassay records from PubChem.
